BAZ2B block = inhibitors of human BAZ2B bromodomain; Q9UIF8; AlphaScreen BAZ2B-H3K14Ac peptide displacement; Potency, µM (series often up to 114 µM), without a hit: at the highest dose activity change, negative = inhibition, hits mostly inhibitors; 4.4% of 360,000 active; AID 504333; note: % is set by controls: 0 for no effect and ±100 for the full control effect; nearly all actives have a fitted effect of over 60% in size
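Compounds, titrated to a top concentration of 110 uM, were incubated 30 min at room temperature with preformed BAZ2B/acetyl-K14 H3 peptide complex (50 nM each). Proximity signal was measured by AlphaScreen after 20 min with beads.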
HP1b chromo inh = inhibitors of HP1-beta chromodomain binding to methylated histone tails. P83916. AID 540317. 0.56% of 390,000 active. AlphaScreen HP1-beta / biotin-H3K9me3 peptide binding. Potency, µM (titrated, usually from 114 µM), for the others: at the top dose activity change, negative = inhibition, hits mostly inhibitors; note: nearly all actives have a fitted effect of over 70% in size
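HP1-beta protein (50 nM final) preincubated 30 min at room temperature with biotinylated H3(1-18)K9me3 peptide (50 nM) in PBS pH 7.4, 0.01% Tween-20, then compound added for 30 min. AlphaScreen streptavidin donor/nickel chelate acceptor beads (10 ug/mL final), 30 min dark, luminescence read.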
Sfp inh = blocks B. subtilis Sfp PPTase activity; Q9F4F7; Biochemical Sfp PPTase activity, qHTS; 3.5% of 310,000 active; Potency, µM, inactives show largest response in the series, negative = inhibition, hits mostly inhibitors;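 note: the enzyme is Sfp with the accession as filed and its product quenches rhodamine fluorescence; 0% = enzyme reaction without inhibitor and -100% = no enzyme wells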
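Fluorescence-quenching assay: 15 nM Sfp-PPTase preincubated 15 min at room temperature with compound, then 5 uM rhodamine-CoA and 12.5 uM BHQ-2-labelled YbbR peptide added. Fluorescence (ex 525/em 598 nm) read at start and after 30 min; difference gives rate.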
JMJD2A Tudor inh = blocks the human JMJD2A Tudor domain; O75164; AlphaScreen JMJD2A-Tudor / H3K4me3 peptide binding; Potency, µM (highest dose often 114 µM), for inactives: at the top dose activity change, negative = inhibition, most hits filed as inhibitors; 4.4% of 390,000 active; AID 504339; note: % is set by controls: 0 for no effect and ±100 for the full control effect; nearly all actives have a fitted effect of over 50% in size
G9a block = inhibitors of human histone lysine methyltransferase G9a; Q96KQ7; Potency, µM (series often up to 102 µM), for inactives: top-dose activity, negative = inhibition, usual class: inhibitors; 8.8% of 350,000 active; G9a H3K9 monomethylation, AlphaScreen, 2 h; note: % is set by controls: 0 for no effect and ±100 for the full control effect; nearly all actives have a fitted effect of over 75% in size
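Enzyme 20 nM + cpd, 15 min RT; add b-H3K9 pep 500 nM / SAM 20 uM; 2 h RT; anti-H3K9me1 Ab 0.5 ug/mL + SA donor / anti-rabbit acceptor beads 20 ug/mL each, 10 min; AlphaScreen read.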
Numbers without * were called inactive; ? = inconclusive; · = not tested or not shown; [ ] = remark or other dose. Rows were chosen to be rich in hits. Some 12% of all compounds tested hit in one or more screens of this group. Calls come from the whole dose curve; as a rule, active = well fitted curve in the direction sought with a large enough effect; inconclusive = small, poorly fitted or top-dose-only effect, or another doubt; inactive = no such curve, though single readings can be large; an effect the other way counts as inactive or inconclusive. Potency is the fitted concentration of half-maximal effect.

SMILES	BAZ2B block	HP1b chromo inh	Sfp inh	JMJD2A Tudor inh	G9a block
Nc1ccc(-c2n[nH]c(=O)c3ccccc23)cc1N	-12%	-11%	14µM*	-32%	8.9µM*
COc1ccc(-c2cc3c(nn2)-c2ccccc2C3=O)cc1	-14%	-8%	11%	22µM*	-5%
CCSc1nc2sc3c(c2c(=O)n1CC)CCC3	-35%	81%	-7%	8%	41%[59 µM]
O=C(c1ccc2snnc2c1)N1CCSCC1	15%	28%	-7%	17%	-12%[59 µM]
COc1cc(/C=N/N2C(C)CCCC2C)cc(Br)c1O (stereo not drawn)	·	-16%	?	-31%	?
CN(C)S(=O)(=O)c1ccc(SCC(=O)Nc2ccc3c(c2)OCCO3)nc1	13%	9%	·	-20%	40µM*
CC(=O)NC(c1ccccc1)c1cc([N+](=O)[O-])c2cccnc2c1O (stereo not drawn)	3.5µM*	-3%	2.2µM*	10µM*	10µM*
COc1ccc(-c2csc(/C(C#N)=C\c3ccc(OC)c([N+](=O)[O-])c3)n2)cc1	4%	36%	2%	6%	13%[59 µM]
Cc1ccccc1[C@@H](OCCN(C)C)c1ccccc1	·	·	20%	·	11%[21.5 µM]
COc1ccc(-c2cc(C(=O)NCc3ccco3)c3ccccc3n2)c(OC)c1	?	35%	0%	-20%	·
O=c1c2c3c(sc2n2c(=S)[nH]nc2n1-c1ccccc1)CCC3	-2%	4%	-20%	3.2µM*	·
O=C(c1cccc(C(F)(F)F)c1)C1CCCN(C(=O)Cn2cncn2)C1 (stereo not drawn)	-14%	13%[57 µM]	5%	-9%	20%
CC(=O)N[C@@H](C)c1nc2ccccc2n1CCCN1CCN(c2nc(-c3ccc(C)cc3)cs2)CC1	?	-17%	-15%	?	45µM*
O=C(N/N=C1\CCCc2c1[nH]c1ccc(Cl)cc21)c1ccncc1	-10%	36%	-20%	-15%	6%[59 µM]
Cc1ccccc1N/N=C/c1sc(=O)n(Cc2cccc(C(=O)O)c2)c1Cl	45µM*	-22%	?	10µM*	-136%[59 µM]
COC(=O)c1cn[nH]c1NC(=S)Nc1ccc(Cl)c(Cl)c1	5%	5%	56µM*	-2%	5%[59 µM]
CCOC(=O)N1CCC(N2C(=O)c3ccccc3C2Nc2cc(OC)c(OC)c(OC)c2)CC1 (stereo not drawn)	1%	24%	23%	-18%	?
COCCn1c(N/N=C(C)/C=C/c2ccccc2)nc2c1c(=O)[nH]c(=O)n2C	-13%	·	40µM*	·	·
Cc1ccccc1C(=O)NC(=S)NCCN1CCOCC1	-5%	59%	-5%	11%[57.1 µM]	26%[59 µM]
C#CCn1c(=NC(=O)CSC(C)=O)sc2cc(F)ccc21	-26%	30%	1%	-16%	-19%
Cc1ccc(S(=O)(=O)Oc2ccc(C(c3c(C)[nH][nH]c3=O)c3c(C)[nH][nH]c3=O)cc2)cc1	-9%	-1%	-11%	-36%	-72%
COc1ccc2c(C)cc(SCC(=O)Nc3nsc(-c4ccc(C)cc4)n3)nc2c1	-3%	52%	-4%	-22%	2%
COc1cc(OC)c2c(-c3ccccc3)cc(=O)oc2c1C(CC(=O)N1CCOCC1)c1ccc(N(C)C)cc1 (stereo not drawn)	35µM*	?	-1%	32µM*	-6%[12.7 µM]
Cc1ccc(-c2nc3ccc(Cl)cn3c2Nc2ccccc2)o1	·	43%	·	-13%	·
O=S(=O)(NC1CCC(NS(=O)(=O)c2c(F)cccc2F)CC1)c1ccc2c(c1)OCCO2 (stereo not drawn)	1%	17%	·	-28%	-13%[2.33 µM]
SMILES	BAZ2B block	HP1b chromo inh	Sfp inh	JMJD2A Tudor inh	G9a block
COC(=O)C1=C(C)N(Cc2ccccc2)C(=O)/C1=C\c1ccco1	18µM*	?	-26%	?	28µM*
O=C(NCC1CCCO1)C1CCCN(c2ncccn2)C1 (stereo not drawn)	4%	46%	26%	-10%	4%
COc1cccc(-c2ccc3ncnc(NCc4ccc5c(c4)OCO5)c3c2)c1	-38%	-10%	·	-35%	-4%[12.7 µM]
COc1ccc(Br)cc1CN1CCN(c2ncccn2)CC1	·	?	·	22µM*	·
CCCc1ncc(C(O)c2cccc(OC)c2)n1C (stereo not drawn)	-2%	31%	-5%	-10%	·
COc1cc(/C=C2\SC(=N)N(c3ccc(F)cc3)C2=O)ccc1O	-20%	34%	5%	-8%	-22%[59 µM]
CC1CCC/C(=C(\C#N)c2nc(-c3cc4ccccc4oc3=O)cs2)C1 (stereo not drawn)	13%	116%	-17%	52%	-3%[59 µM]

Screening data deposited in PubChem BioAssay by National Center for Advancing Translational Sciences (NCATS).
